Test results reported in the supplement of paper PMC11001985.

Each target was assayed with C#CCNC(=O)CCSSCCC(=O)NCCc1ccc(C=O)c(C=O)c1 (assay: lysine labeling ratio R10:1 (500 µM / 50 µM probe), SILAC-ABPP in living cells; higher = lower intrinsic lysine reactivity toward the probe, active = 2 or less). Conditions: HeLa; probe concentrations 500 vs 50 µM.
How it was run: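 Forward and reverse SILAC label swaps were used with living light and heavy HeLa cells in PBS at room temperature, which were given an alkyne-tagged, disulfide-linked lysine probe at 50 µM or 500 µM. R is the per-lysine filtered median high-probe/low-probe MS1 peptide ratio, with the median then taken across both swap directions. Values are limited to 20.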

UniProt Q13813, sequence (Q13813 whole entry): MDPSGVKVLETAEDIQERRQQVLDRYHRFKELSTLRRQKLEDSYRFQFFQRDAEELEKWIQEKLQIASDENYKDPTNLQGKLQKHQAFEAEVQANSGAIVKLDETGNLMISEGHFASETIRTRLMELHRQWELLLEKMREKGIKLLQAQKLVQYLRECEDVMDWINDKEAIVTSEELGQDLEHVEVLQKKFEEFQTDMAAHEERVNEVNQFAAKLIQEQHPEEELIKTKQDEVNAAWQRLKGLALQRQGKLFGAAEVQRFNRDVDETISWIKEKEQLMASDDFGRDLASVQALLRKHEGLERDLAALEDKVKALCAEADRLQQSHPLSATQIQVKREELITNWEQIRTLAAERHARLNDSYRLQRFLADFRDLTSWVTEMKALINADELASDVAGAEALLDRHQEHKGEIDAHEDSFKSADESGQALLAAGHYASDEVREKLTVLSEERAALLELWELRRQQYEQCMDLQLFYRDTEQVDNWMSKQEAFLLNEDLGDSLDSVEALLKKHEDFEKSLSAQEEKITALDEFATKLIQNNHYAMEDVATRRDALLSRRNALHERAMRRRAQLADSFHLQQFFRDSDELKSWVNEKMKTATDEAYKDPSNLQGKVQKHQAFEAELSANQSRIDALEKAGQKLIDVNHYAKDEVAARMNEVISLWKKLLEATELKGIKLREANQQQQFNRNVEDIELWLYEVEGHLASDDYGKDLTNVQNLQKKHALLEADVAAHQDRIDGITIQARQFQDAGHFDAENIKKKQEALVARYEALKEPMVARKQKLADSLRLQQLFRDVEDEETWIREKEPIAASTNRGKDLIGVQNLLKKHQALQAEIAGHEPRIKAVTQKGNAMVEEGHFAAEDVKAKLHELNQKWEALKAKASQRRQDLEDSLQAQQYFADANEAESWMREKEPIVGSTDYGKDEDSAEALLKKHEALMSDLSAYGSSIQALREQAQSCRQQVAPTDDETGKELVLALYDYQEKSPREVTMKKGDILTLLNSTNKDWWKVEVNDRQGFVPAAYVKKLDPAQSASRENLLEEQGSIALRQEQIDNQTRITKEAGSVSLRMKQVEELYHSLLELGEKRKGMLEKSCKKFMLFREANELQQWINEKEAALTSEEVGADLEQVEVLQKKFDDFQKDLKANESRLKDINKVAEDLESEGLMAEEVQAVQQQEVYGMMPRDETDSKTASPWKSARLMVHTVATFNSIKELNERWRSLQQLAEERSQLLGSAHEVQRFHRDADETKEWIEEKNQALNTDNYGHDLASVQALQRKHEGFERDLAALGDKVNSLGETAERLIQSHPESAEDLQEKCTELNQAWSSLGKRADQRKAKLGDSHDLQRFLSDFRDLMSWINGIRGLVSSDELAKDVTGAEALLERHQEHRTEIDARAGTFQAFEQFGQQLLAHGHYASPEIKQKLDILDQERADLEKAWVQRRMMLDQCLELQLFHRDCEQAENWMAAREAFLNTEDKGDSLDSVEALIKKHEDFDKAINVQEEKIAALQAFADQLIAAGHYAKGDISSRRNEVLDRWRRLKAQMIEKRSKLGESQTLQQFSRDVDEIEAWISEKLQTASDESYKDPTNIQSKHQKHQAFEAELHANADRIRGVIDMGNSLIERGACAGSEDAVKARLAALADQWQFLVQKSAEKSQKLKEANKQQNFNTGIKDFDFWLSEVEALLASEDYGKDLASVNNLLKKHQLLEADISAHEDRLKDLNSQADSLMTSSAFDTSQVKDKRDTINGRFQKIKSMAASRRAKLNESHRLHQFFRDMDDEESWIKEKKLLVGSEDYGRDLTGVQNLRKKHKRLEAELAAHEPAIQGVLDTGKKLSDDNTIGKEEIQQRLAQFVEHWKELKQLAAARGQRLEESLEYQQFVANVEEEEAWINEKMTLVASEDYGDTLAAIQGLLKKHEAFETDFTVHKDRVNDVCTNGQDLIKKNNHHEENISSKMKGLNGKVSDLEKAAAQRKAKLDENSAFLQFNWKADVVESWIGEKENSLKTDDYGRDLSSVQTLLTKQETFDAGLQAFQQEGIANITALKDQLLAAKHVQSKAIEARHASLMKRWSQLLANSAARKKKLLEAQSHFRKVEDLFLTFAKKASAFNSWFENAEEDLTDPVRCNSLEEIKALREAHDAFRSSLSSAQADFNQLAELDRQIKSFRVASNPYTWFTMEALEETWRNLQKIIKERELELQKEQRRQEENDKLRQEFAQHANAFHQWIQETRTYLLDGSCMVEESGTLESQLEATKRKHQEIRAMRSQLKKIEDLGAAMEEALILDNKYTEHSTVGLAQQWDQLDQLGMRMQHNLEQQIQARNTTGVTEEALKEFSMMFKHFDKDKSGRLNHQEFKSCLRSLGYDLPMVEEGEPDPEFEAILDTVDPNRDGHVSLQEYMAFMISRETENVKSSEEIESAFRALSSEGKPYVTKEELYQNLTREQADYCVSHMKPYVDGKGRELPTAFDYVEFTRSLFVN
UniProt P26639, sequence (P26639 whole entry): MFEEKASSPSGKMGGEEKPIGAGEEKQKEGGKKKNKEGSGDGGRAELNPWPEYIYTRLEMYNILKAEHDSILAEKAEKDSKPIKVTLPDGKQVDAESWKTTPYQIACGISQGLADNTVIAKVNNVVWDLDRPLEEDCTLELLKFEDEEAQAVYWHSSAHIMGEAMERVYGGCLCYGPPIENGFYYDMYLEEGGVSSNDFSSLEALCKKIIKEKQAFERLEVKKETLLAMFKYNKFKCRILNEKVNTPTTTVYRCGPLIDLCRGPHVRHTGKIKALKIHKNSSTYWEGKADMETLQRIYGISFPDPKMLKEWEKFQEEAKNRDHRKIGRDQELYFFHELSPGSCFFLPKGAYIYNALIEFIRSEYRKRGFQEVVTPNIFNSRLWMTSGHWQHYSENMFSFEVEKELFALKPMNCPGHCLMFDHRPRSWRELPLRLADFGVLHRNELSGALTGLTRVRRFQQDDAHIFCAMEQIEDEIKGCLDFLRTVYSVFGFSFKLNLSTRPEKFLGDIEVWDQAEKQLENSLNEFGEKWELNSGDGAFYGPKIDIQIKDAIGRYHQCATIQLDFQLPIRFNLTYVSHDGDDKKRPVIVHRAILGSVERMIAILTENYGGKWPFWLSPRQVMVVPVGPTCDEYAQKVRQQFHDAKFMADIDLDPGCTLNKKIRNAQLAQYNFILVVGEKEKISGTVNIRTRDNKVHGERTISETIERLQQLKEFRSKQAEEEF
UniProt P02786, sequence (P02786 whole entry, looked up): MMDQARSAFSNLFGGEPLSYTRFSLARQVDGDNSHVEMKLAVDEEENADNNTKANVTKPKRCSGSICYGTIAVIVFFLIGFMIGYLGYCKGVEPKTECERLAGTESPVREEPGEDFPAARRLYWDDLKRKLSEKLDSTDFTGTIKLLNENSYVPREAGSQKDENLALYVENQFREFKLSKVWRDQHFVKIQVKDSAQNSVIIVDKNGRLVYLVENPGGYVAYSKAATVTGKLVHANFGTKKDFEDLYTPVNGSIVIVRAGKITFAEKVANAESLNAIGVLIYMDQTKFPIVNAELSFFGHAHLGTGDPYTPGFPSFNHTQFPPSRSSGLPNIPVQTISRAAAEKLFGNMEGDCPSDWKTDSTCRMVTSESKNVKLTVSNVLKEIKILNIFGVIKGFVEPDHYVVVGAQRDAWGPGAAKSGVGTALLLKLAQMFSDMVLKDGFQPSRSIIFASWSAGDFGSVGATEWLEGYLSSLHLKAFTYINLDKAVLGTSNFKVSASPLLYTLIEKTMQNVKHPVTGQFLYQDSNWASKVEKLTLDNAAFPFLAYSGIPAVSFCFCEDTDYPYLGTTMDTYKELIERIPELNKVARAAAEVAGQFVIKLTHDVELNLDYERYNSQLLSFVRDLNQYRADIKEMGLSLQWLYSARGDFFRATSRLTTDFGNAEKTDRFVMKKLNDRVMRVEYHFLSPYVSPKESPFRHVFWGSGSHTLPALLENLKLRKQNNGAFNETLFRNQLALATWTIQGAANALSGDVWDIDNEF
UniProt P00387, sequence (P00387 whole entry): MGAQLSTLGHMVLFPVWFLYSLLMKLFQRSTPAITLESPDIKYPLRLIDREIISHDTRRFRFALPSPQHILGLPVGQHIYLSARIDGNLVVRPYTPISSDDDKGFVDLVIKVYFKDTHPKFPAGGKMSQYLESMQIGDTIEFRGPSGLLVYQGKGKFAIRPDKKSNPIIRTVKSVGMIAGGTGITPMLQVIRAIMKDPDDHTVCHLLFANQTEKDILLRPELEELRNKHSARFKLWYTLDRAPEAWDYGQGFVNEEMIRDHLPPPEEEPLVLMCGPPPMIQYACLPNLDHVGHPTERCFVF
UniProt O60701, sequence (O60701 whole entry): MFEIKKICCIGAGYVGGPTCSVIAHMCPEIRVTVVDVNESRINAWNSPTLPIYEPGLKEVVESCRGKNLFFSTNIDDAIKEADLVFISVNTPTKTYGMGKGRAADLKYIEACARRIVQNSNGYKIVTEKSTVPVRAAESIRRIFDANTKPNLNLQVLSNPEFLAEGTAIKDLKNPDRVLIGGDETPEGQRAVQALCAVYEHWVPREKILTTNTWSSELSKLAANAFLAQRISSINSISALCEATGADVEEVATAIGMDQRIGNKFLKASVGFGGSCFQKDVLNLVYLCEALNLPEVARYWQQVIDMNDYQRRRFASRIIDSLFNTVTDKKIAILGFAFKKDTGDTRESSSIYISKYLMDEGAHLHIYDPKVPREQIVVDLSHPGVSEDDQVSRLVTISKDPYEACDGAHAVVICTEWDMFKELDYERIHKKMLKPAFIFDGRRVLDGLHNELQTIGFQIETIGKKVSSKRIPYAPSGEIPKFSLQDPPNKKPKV
UniProt P23284, sequence (P23284 whole entry): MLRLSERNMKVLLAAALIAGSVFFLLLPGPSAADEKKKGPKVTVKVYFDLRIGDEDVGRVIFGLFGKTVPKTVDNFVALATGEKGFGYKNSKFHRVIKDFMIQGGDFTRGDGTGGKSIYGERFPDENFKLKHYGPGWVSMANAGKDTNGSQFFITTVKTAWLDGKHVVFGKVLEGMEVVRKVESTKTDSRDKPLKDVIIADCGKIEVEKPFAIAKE

Lysine labeling ratio R10:1, active:
ACTBL2 (lysine site: K114) (UniProt Q562R1) 1.15, SPTAN1 (lysine site: K1419) (UniProt Q13813) 0.907, UniProt P21589 (lysine site: K536) 1.24, UGDH (lysine site: K107) (UniProt O60701) 1.1, UniProt P26639 (lysine site: K712) 1.83, CYB5R3 (lysine site: K164) (UniProt P00387) 1.79

Lysine labeling ratio R10:1, inactive:
HSPA8 (lysine site: K71) (UniProt P11142) 2.62, LRP1 (lysine site: K3803) (UniProt Q07954) 3.09, PPIB (lysine site: K186) (UniProt P23284) 3.18, EPHA5 (lysine site: K194) (UniProt P54756) 2.4, UniProt Q15149 (lysine site: K2274) 2.24, SPTAN1 (lysine site: K2078) (UniProt Q13813) 4.25, PDCD6IP (lysine site: K313) (UniProt Q8WUM4) 2.29, SPTBN1 (lysine site: K1063) (UniProt Q01082) 7.24, AK2 (lysine site: K147) (UniProt P54819) 6.91, RPL28 (lysine site: K84) (UniProt P46779) 2.27, TFRC (lysine site: K672) (UniProt P02786) 3
